For 15 targets, NP40-soluble protein abundance results are on record in the supplement of paper PMC6411743.

Compound in the test: Nc1ncnc2c1ncn2[C@@H]1O[C@H](COP(=O)(O)OP(=O)(O)OP(=O)(O)O)[C@@H](O)[C@H]1O [adenosine triphosphate]
Briefly: NP40-soluble protein abundance relative to vehicle (solubility fold change) (ratio); higher = more soluble protein in presence of ATP. A digest of the protocol:
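In three independent experiments, Jurkat crude lysate made by Dounce homogenisation was treated for 10 min at room temperature and then 3 min at 37 °C with eight concentrations ranging from 0.1 to 10 mM. It was then solubilised with 0.8% NP40 plus benzonase for 60 min at 4 °C and ultracentrifuged. The supernatant was TMT-labelled for LC-MS/MS, and each value is the fold change against the detergent-processed vehicle for the same replicate, using vsn-normalised intensities.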

± gives the standard deviation of the averaged measurements. Of roughly 6,500 targets only a part is listed; those with the largest changes were picked by preference.

UniProt Q8TED0, sequence (Q8TED0 whole entry, one chain of several): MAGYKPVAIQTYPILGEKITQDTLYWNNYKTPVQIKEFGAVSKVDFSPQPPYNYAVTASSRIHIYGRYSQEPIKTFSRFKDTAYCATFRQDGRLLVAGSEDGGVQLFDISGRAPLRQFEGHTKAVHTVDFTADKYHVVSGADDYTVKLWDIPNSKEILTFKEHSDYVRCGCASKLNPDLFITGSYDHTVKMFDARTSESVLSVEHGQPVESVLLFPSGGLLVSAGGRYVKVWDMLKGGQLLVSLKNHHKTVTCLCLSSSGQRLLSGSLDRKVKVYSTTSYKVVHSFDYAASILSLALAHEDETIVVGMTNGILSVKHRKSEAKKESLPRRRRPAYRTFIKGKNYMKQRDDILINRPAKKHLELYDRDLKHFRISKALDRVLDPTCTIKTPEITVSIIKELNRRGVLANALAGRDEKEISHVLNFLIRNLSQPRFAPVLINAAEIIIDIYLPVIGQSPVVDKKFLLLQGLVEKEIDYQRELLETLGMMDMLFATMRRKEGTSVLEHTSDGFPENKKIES
UniProt Q86Y01, sequence (Q86Y01 whole entry): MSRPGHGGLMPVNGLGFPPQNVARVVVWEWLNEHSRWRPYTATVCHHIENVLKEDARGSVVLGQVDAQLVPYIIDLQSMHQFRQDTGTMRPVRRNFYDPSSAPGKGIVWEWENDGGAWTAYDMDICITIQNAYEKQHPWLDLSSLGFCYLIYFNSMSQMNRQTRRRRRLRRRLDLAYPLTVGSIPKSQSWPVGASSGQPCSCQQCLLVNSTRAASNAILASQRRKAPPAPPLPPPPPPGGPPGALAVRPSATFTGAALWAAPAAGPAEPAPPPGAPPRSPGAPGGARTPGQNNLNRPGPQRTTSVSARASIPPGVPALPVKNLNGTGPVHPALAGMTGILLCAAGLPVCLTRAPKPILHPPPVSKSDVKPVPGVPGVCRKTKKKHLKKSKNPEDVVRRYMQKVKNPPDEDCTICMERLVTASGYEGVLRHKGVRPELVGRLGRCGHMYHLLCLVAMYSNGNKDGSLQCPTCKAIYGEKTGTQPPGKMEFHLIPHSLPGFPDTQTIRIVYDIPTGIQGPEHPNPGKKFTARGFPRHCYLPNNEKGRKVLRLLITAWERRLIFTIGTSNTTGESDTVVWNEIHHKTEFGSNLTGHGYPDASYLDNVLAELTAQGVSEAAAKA
UniProt Q8IYD1, sequence (Q8IYD1 whole entry): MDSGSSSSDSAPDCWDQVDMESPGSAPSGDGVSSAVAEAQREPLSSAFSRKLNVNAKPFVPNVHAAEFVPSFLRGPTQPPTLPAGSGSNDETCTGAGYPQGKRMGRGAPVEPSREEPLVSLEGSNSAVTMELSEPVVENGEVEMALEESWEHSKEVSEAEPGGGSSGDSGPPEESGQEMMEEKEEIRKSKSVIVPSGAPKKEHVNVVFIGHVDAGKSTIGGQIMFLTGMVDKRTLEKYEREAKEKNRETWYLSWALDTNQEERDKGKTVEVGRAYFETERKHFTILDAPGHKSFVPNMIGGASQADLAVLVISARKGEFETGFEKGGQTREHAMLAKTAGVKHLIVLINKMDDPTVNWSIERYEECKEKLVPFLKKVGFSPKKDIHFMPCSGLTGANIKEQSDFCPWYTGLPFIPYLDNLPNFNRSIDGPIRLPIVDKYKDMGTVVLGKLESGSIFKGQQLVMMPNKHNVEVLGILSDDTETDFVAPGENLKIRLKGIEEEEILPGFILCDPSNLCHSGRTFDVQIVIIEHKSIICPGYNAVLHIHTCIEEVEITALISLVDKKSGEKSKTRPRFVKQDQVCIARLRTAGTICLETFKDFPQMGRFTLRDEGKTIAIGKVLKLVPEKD
UniProt Q70Z53, sequence (Q70Z53 whole entry): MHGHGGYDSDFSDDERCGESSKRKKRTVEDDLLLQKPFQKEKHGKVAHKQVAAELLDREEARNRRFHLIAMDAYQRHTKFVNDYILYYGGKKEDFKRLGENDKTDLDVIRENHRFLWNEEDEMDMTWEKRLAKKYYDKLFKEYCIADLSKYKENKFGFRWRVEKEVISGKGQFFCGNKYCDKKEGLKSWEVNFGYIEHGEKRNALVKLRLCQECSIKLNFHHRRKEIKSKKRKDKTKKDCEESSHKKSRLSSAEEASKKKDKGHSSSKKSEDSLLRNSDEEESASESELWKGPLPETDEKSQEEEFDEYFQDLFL
UniProt Q6IN85, sequence (Q6IN85 whole entry): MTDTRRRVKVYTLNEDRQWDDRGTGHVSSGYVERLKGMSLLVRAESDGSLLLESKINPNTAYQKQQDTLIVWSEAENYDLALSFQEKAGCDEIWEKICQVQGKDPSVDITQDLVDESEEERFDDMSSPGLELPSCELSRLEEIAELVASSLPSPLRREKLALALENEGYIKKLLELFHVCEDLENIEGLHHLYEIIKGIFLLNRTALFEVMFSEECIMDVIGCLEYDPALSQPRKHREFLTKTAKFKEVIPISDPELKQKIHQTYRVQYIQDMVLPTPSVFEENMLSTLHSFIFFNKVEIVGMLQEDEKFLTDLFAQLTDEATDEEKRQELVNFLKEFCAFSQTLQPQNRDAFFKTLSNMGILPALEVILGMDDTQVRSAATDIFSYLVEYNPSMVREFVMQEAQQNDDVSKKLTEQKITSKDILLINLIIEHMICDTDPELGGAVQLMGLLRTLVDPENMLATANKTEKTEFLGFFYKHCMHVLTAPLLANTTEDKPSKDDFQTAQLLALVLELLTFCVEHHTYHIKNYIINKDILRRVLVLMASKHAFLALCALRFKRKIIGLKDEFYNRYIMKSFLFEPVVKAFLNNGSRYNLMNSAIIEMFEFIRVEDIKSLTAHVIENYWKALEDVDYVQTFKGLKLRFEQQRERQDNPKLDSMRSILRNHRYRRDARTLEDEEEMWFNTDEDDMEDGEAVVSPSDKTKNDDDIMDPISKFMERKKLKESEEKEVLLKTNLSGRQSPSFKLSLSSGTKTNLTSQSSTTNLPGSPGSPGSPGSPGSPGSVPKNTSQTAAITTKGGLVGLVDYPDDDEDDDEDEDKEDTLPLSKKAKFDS
UniProt Q16630, sequence (Q16630 whole entry): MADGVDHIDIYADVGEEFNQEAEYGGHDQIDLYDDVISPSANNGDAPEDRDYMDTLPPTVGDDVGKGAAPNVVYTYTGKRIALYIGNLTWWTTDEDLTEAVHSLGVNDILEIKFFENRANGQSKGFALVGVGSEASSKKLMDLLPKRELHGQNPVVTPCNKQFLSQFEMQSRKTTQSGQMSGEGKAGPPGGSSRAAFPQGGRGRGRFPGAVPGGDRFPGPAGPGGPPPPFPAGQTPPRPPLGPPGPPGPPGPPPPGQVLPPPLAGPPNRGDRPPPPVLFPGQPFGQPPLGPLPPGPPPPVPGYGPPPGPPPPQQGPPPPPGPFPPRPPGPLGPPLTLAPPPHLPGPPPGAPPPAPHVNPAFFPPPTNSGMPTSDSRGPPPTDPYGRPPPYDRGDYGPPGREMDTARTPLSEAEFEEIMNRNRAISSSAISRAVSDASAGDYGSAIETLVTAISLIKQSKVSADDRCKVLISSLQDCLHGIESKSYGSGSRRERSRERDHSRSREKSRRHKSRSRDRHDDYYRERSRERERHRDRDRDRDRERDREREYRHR
UniProt Q15393, sequence (Q15393 whole entry): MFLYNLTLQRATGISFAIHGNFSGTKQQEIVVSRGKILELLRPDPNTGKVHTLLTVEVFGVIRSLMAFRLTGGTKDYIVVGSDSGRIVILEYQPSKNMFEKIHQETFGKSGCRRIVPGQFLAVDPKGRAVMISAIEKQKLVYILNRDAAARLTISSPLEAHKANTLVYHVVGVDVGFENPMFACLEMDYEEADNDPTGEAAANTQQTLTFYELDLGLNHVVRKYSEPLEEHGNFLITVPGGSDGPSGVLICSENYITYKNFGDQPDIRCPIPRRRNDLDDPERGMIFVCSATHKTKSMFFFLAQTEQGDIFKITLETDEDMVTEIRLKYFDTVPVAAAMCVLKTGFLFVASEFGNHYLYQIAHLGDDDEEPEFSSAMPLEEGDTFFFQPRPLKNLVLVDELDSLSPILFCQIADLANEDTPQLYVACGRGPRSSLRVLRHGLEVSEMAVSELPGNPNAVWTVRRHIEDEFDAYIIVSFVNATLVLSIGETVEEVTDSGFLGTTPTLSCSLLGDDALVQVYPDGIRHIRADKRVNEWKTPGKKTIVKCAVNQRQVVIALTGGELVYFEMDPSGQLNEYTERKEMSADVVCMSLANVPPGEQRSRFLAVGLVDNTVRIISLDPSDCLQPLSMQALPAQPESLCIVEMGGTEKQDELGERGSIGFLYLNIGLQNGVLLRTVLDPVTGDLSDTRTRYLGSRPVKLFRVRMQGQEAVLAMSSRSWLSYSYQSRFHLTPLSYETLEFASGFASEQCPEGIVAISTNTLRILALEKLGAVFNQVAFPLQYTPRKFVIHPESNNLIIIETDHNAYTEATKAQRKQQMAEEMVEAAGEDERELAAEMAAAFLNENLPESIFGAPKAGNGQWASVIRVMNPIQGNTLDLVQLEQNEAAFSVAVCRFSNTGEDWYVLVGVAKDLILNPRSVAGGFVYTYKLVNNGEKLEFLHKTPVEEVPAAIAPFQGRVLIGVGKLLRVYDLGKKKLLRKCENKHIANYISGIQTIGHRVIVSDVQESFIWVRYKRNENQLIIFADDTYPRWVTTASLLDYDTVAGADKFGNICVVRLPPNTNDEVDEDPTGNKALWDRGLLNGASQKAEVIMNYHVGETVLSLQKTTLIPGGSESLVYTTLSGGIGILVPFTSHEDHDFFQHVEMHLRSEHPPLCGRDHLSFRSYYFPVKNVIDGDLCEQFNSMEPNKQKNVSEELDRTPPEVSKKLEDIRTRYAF
UniProt Q6I9Y2, sequence (Q6I9Y2 whole entry): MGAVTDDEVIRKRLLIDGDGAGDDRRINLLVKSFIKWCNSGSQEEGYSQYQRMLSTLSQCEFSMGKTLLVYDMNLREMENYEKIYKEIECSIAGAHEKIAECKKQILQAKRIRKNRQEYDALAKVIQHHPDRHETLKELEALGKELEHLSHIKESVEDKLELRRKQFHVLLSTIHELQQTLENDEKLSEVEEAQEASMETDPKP

In the case of UniProt Q8TEB1|Q8TEB1-2, the NP40-soluble protein abundance by setting is: (concentration: 1mM) 0.948 ± 0.093; (concentration: 2mM) 0.977 ± 0.06; (concentration: 4mM) 0.961 ± 0.079; (concentration: 6mM) 0.956 ± 0.054; (concentration: 8mM) 0.942 ± 0.066; (concentration: 10mM) 0.918 ± 0.078.

Regarding “UniProt Q8IY17|Q8IY17-3|Q8IY17-4|Q8IY17-2”, the NP40-soluble protein abundance is, setting by setting: (concentration: 1mM) 1.05 ± 0.056; (concentration: 2mM) 1.05 ± 0.033; (concentration: 4mM) 1.028 ± 0.0096; (concentration: 6mM) 1.01 ± 0.051; (concentration: 8mM) 1.04 ± 0.04; (concentration: 10mM) 1.06 ± 0.036.

As to UniProt Q70Z53, the NP40-soluble protein abundance runs as follows: (concentration: 1mM) 0.931 ± 0.015; (concentration: 2mM) 0.927 ± 0.028; (concentration: 4mM) 0.919 ± 0.011; (concentration: 6mM) 0.922 ± 0.066; (concentration: 8mM) 0.933 ± 0.058; (concentration: 10mM) 0.936 ± 0.013.

For Q5VVD7|Q8IWE5 (UniProt Q8IWE5), the NP40-soluble protein abundance (concentration: 1mM) is 0.929 ± 0.047; the NP40-soluble protein abundance (concentration: 2mM) turned out to be 0.998 ± 0.048; the NP40-soluble protein abundance (concentration: 4mM) was 0.932 ± 0.04; the NP40-soluble protein abundance (concentration: 6mM) was found to be 0.953 ± 0.036; the NP40-soluble protein abundance (concentration: 8mM) was determined as 0.95 ± 0.04; the NP40-soluble protein abundance (concentration: 10mM) amounted to 0.955 ± 0.03.

With CIRBP (UniProt Q14011), the NP40-soluble protein abundance (concentration: 1mM) stood at 0.999 ± 0.062; the NP40-soluble protein abundance (concentration: 2mM) is 1.02 ± 0.029; the NP40-soluble protein abundance (concentration: 4mM) worked out at 1.04 ± 0.033; the NP40-soluble protein abundance (concentration: 6mM) worked out at 1.1 ± 0.061; the NP40-soluble protein abundance (concentration: 8mM) was 1.09 ± 0.051; the NP40-soluble protein abundance (concentration: 10mM) is 1.1 ± 0.025.

On to UniProt Q6IN85, for which the NP40-soluble protein abundance (concentration: 1mM) came to 1.03 ± 0.066; the NP40-soluble protein abundance (concentration: 2mM) is 0.979 ± 0.042; the NP40-soluble protein abundance (concentration: 4mM) worked out at 0.946 ± 0.041; the NP40-soluble protein abundance (concentration: 6mM) amounted to 0.991 ± 0.048; the NP40-soluble protein abundance (concentration: 8mM) came out at 0.956 ± 0.047; the NP40-soluble protein abundance (concentration: 10mM) turned out to be 0.935 ± 0.08.

In the case of GSPT2 (UniProt Q8IYD1), the NP40-soluble protein abundance (concentration: 1mM) came out at 1.035 ± 0.0061; the NP40-soluble protein abundance (concentration: 2mM) turned out to be 1.023 ± 0.0095; the NP40-soluble protein abundance (concentration: 4mM) turned out to be 1 ± 0.016; the NP40-soluble protein abundance (concentration: 6mM) stood at 1.01 ± 0.02; the NP40-soluble protein abundance (concentration: 8mM) stood at 0.991 ± 0.042; the NP40-soluble protein abundance (concentration: 10mM) worked out at 0.987 ± 0.037.

For SF3B3 (UniProt Q15393), the NP40-soluble protein abundance worked out at 1.12 ± 0.072 (concentration: 1mM); 1.11 ± 0.052 (concentration: 2mM); 1.15 ± 0.072 (concentration: 4mM); 1.1 ± 0.032 (concentration: 6mM); 1.188 ± 0.0092 (concentration: 8mM); 1.19 ± 0.037 (concentration: 10mM).

Consider UniProt Q8TED0|H0Y8P4|Q8TED0-3, for which the NP40-soluble protein abundance is, setting by setting: (concentration: 1mM) 1.18 ± 0.18; (concentration: 2mM) 1.22 ± 0.11; (concentration: 4mM) 1.32 ± 0.18; (concentration: 6mM) 1.43 ± 0.28; (concentration: 8mM) 1.5 ± 0.24; (concentration: 10mM) 1.77 ± 0.41.

On to UniProt Q16630|Q16630-2, for which the NP40-soluble protein abundance by setting is: (concentration: 1mM) 2.36 ± 0.24; (concentration: 2mM) 2.68 ± 0.27; (concentration: 4mM) 2.89 ± 0.3; (concentration: 6mM) 3.09 ± 0.32; (concentration: 8mM) 3.03 ± 0.2; (concentration: 10mM) 3.05 ± 0.28.

Regarding UniProt Q3KQU3|Q3KQU3-4, the NP40-soluble protein abundance (concentration: 1mM) was 1.08 ± 0.1; the NP40-soluble protein abundance (concentration: 2mM) came out at 1.03 ± 0.11; the NP40-soluble protein abundance (concentration: 4mM) worked out at 1.09 ± 0.13; the NP40-soluble protein abundance (concentration: 6mM) turned out to be 1.13 ± 0.26; the NP40-soluble protein abundance (concentration: 8mM) is 1.1 ± 0.16; the NP40-soluble protein abundance (concentration: 10mM) came to 1.14 ± 0.13.

Take TTC19 (UniProt Q6DKK2): the NP40-soluble protein abundance by setting is: (concentration: 1mM) 0.971 ± 0.078; (concentration: 2mM) 0.922 ± 0.037; (concentration: 4mM) 0.973 ± 0.043; (concentration: 6mM) 0.923 ± 0.04; (concentration: 8mM) 0.985 ± 0.038; (concentration: 10mM) 0.865 ± 0.094.

Regarding UniProt Q86Y01, the NP40-soluble protein abundance by setting is: (concentration: 1mM) 0.964 ± 0.033; (concentration: 2mM) 1.05 ± 0.022; (concentration: 4mM) 1.12 ± 0.065; (concentration: 6mM) 1.05 ± 0.088; (concentration: 8mM) 1.09 ± 0.012; (concentration: 10mM) 1.15 ± 0.1.

As to PPIG (UniProt Q13427), the NP40-soluble protein abundance by setting is: (concentration: 1mM) 1.61 ± 0.22; (concentration: 2mM) 1.69 ± 0.27; (concentration: 4mM) 1.78 ± 0.32; (concentration: 6mM) 1.99 ± 0.49; (concentration: 8mM) 1.85 ± 0.43; (concentration: 10mM) 1.95 ± 0.46.

For the target THOC7 (UniProt Q6I9Y2), the NP40-soluble protein abundance by setting is: (concentration: 1mM) 1.4 ± 0.11; (concentration: 2mM) 1.5 ± 0.15; (concentration: 4mM) 1.73 ± 0.19; (concentration: 6mM) 1.95 ± 0.38; (concentration: 8mM) 2.12 ± 0.2; (concentration: 10mM) 2.03 ± 0.26.
